Laboratory results reported in the supplement of paper PMC9433436.
± gives the standard deviation of the averaged measurements. Whole data set: some 4,100 sequences, median “relative kcat/Km (krel) vs genomic leader AAAGAU” near 1.7, cut for the highest 2% near 6.5. For the sample, the highest values were picked, then their nearest neighbours and some sequences at random.

Molecular target: T1, E. coli RNase P holoenzyme (M1 P RNA + rnpA protein) (UniProt P0A7Y8)
T1 sequence: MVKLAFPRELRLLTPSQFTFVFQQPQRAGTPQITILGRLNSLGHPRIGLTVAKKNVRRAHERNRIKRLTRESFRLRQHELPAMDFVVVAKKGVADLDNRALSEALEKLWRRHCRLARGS
Assay: relative kcat/Km (krel) vs genomic leader AAAGAU (relative (reference leader = 1)); higher = faster RNase P cleavage
Description: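 HTS-Kin: a pool of ptRNA-Met (21C construct) with all 4096 combinations of 5' leader nucleotides N(-6) to N(-1) was processed in vitro by E. coli RNase P (P RNA + rnpA/C5 protein) under multiple-turnover conditions at 37 C, pH 8, 17.5 mM MgCl2. Residual substrate was Illumina-sequenced at several fractions reacted, and relative kcat/Km (krel) was computed by internal competition kinetics, calibrated to the genomic leader (AAAGAU = 1). The listed hexamer is the varied N(-6)..N(-1) leader (DNA letters), and it sits between a fixed 5' stem-loop flank (GCAUGCACGAAAGUGCGUGCUAUGAA) and the mature tRNA-Met starting GGCUACGUAGCUCAGUUGG. Two technical replicates are averaged.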

[1] = fraction of substrate reacted: ~9-10% (9.79% repeat 1, 9.1% repeat 2)
[2] = fraction of substrate reacted: ~13-16% (15.68% repeat 1, 13.17% repeat 2)
[3] = fraction of substrate reacted: ~26-29% (28.66% repeat 1, 26.4% repeat 2)

GCCATT
relative kcat/Km [1]: 1.91 ± 0.79 | relative kcat/Km [2]: 2.36 ± 0.9 | relative kcat/Km [3]: 4.74 ± 1.7

CGTCCT
relative kcat/Km [1]: 2.14 ± 0.34 | relative kcat/Km [2]: 2.06 ± 0.17 | relative kcat/Km [3]: 3 ± 1.2

CACAAG
relative kcat/Km [1]: 1.66 ± 0.94 | relative kcat/Km [2]: 1.78 ± 0.81 | relative kcat/Km [3]: 3.72 ± 0.99

GTCATA
relative kcat/Km [1]: 4.4 ± 2 | relative kcat/Km [2]: 4.91 ± 0.65 | relative kcat/Km [3]: 7.54 ± 3

CTGCCT
relative kcat/Km [1]: 2.67 ± 0.64 | relative kcat/Km [2]: 1.47 ± 0.29 | relative kcat/Km [3]: 1.91 ± 0.022

AGTTAA
relative kcat/Km [1]: 3.63 ± 1.5 | relative kcat/Km [2]: 5.9 ± 0.68 | relative kcat/Km [3]: 7.15 ± 2.6

TCCATT
relative kcat/Km [1]: 4.11 ± 1.2 | relative kcat/Km [2]: 4.85 ± 1.2 | relative kcat/Km [3]: 7.33 ± 3.2

GCCGAA
relative kcat/Km [1]: 3.56 ± 1.2 | relative kcat/Km [2]: 4.16 ± 0.78 | relative kcat/Km [3]: 6.35 ± 2.4

AATTAG
relative kcat/Km [2]: 1.34 ± 0.23 | relative kcat/Km [3]: 3.09 ± 1.5

ACTTAC
relative kcat/Km [1]: 3.88 ± 2.3 | relative kcat/Km [2]: 4.09 ± 0.096 | relative kcat/Km [3]: 5.29 ± 1.6

GCACGT
relative kcat/Km [3]: 0.727 ± 0.1

CACTTT
relative kcat/Km [1]: 3.33 ± 1.1 | relative kcat/Km [2]: 4.55 ± 0.76 | relative kcat/Km [3]: 6.22 ± 2.4

AGTGAA
relative kcat/Km [1]: 2.54 ± 0.25 | relative kcat/Km [2]: 2.23 ± 0.96 | relative kcat/Km [3]: 3.35 ± 1.5

TTACAC
relative kcat/Km [1]: 4.14 ± 1.9 | relative kcat/Km [2]: 4.92 ± 0.61 | relative kcat/Km [3]: 6.4 ± 2.5

CTCGTC
relative kcat/Km [1]: 2.68 ± 0.76 | relative kcat/Km [2]: 3.41 ± 0.98 | relative kcat/Km [3]: 5.19 ± 2

GCAATG
relative kcat/Km [3]: 1.35 ± 0.34

AACGAC
relative kcat/Km [1]: 3.67 ± 0.53 | relative kcat/Km [2]: 4.57 ± 1.6 | relative kcat/Km [3]: 5.98 ± 2.1

CTTATT
relative kcat/Km [1]: 2.42 ± 1 | relative kcat/Km [2]: 2.76 ± 0.34 | relative kcat/Km [3]: 3.73 ± 1.6

TCAATT
relative kcat/Km [1]: 2.1 ± 1.1 | relative kcat/Km [2]: 1.92 ± 0.12 | relative kcat/Km [3]: 2.3 ± 0.3

AGCTAA
relative kcat/Km [1]: 3.22 ± 1.8 | relative kcat/Km [2]: 3.61 ± 1 | relative kcat/Km [3]: 5.8 ± 3

CGGACG
relative kcat/Km [1]: 1.05 ± 1.1 | relative kcat/Km [3]: 0.906 ± 0.41

ATGACA
relative kcat/Km [1]: 1.94 ± 1.6 | relative kcat/Km [2]: 1.85 ± 0.61 | relative kcat/Km [3]: 2.06 ± 0.28

CCCGCA
relative kcat/Km [1]: 3.38 ± 0.43 | relative kcat/Km [2]: 3.43 ± 1.2 | relative kcat/Km [3]: 4.58 ± 1.4

TGCGAA
relative kcat/Km [1]: 1.78 ± 0.26 | relative kcat/Km [2]: 1.82 ± 0.69 | relative kcat/Km [3]: 2.43 ± 0.68

GACCAC
relative kcat/Km [1]: 2.53 ± 1.4 | relative kcat/Km [2]: 3.51 ± 0.65 | relative kcat/Km [3]: 5.22 ± 1.2

TTTCAA
relative kcat/Km [1]: 2.81 ± 1.9 | relative kcat/Km [2]: 2.95 ± 0.37 | relative kcat/Km [3]: 4.9 ± 2.3

CTCATC
relative kcat/Km [1]: 3.63 ± 1 | relative kcat/Km [2]: 4.57 ± 0.43 | relative kcat/Km [3]: 6.8 ± 2.4

TCCCGC
relative kcat/Km [1]: 4.31 ± 2.6 | relative kcat/Km [2]: 5.2 ± 0.32 | relative kcat/Km [3]: 7.32 ± 3.2
